# According to the supplement of paper PMC10037445:
# “And” between values parts separate entries of the source, which are not always exact repeats. Equal entries are not always repeated. In all, about 2,900 compounds were measured (“NF-kB SEAP reporter activity, fold change vs agonist alone”: median about 0.99, highest 2% from about 2.6 on). Many of the other results were omitted from the sample, so the highest values are more common in it than they were.
# How the values were obtained:
# RAW-Dual [1] = experiment: NF-kB SEAP reporter activity, fold change vs agonist alone; higher = enhanced NF-kB activity
# Outline: (§1)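 RAW-Dual macrophages (50,000 cells/well in DMEM, 384-well plates) received 50 nL of library stock by pin tool, then a PRR agonist 1 h later, and were kept at 37 °C, 5% CO2. After 20 hours, supernatant was read for IRF by QuantiLuc luminescence and for NF-κB by QuantiBlue absorbance at 620 nm. Reporter activity is fold change over agonist-alone wells. Cytotoxic wells had IncuCyte confluency below 70% of agonist controls in both mask sets.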
# RAW-Dual [2] = experiment: NF-kB SEAP reporter activity, fold change vs agonist alone; cytotoxicity flag (confluency mask): not cytotoxic; higher = enhanced NF-kB activity
# Outline: as §1
# RAW-Dual [3] = experiment: NF-kB SEAP reporter activity, fold change vs agonist alone; cytotoxicity flag (confluency mask): cytotoxic (confluency <70% of control); higher = enhanced NF-kB activity
# Outline: as §1
# [4] = library stock concentration (final ~1000-fold dilution): 10 mM, cytotoxicity flag (confluency mask): not cytotoxic, agonist: Imiquimod (TLR7) […]
# [5] = library stock concentration (final ~1000-fold dilution): 10 mM, cytotoxicity flag (confluency mask): not cytotoxic, agonist: MPLA (TLR4) […]
# [6] = agonist: ODN 1826 (TLR9) 0.5 ug/mL
# [7] = agonist: Pam2CSK4 (TLR2/6) 0.1 ug/mL
# [8] = agonist: Pam3CSK4 (TLR2/1) 0.1 ug/mL
# [9] = library stock concentration (final ~1000-fold dilution): 10 mM, cytotoxicity flag (confluency mask): cytotoxic (confluency <70% of control), agonist: Imiquimod (TLR7) […]
# [10] = library stock concentration (final ~1000-fold dilution): 10 mM, cytotoxicity flag (confluency mask): cytotoxic (confluency <70% of control), agonist: MPLA (TLR4) […]
smiles,measurement,setting,value
NC(CSC(c1ccccc1)(c1ccccc1)c1ccccc1)C(=O)O (configuration not stated),NF-kB SEAP reporter activity,RAW-Dual [1]; [4],0.946
same,NF-kB SEAP reporter activity,RAW-Dual [1]; [5],0.976
CC(C)c1nc(N(C)S(C)(=O)=O)nc(-c2ccc(F)cc2)c1/C=C/C(O)CC(O)CC(=O)O (configuration not stated) (library stock concentration (final ~1000-fold dilution): 10 mM),NF-kB SEAP reporter activity,RAW-Dual [2]; agonist: LPS (TLR4) 0.1 ug/mL,0.973
same,NF-kB SEAP reporter activity,RAW-Dual [2]; [6],1.18
same,NF-kB SEAP reporter activity,RAW-Dual [2]; [7],1.21
same,NF-kB SEAP reporter activity,RAW-Dual [2]; [8],1.1
O=C(O)CC(O)CC(O)C=Cc1c(C2CC2)nc2ccccc2c1-c1ccc(F)cc1 (configuration not stated) (library stock concentration (final ~1000-fold dilution): 10 mM),NF-kB SEAP reporter activity,RAW-Dual [2]; agonist: LPS (TLR4) 0.1 ug/mL,3
same,NF-kB SEAP reporter activity,RAW-Dual [2]; [6],3
same,NF-kB SEAP reporter activity,RAW-Dual [2]; [7],2.4
same,NF-kB SEAP reporter activity,RAW-Dual [2]; [8],3.31
CC(C)c1nc(N(C)S(C)(=O)=O)nc(-c2ccc(F)cc2)c1/C=C/C(O)CC(O)CC(=O)O (configuration not stated),NF-kB SEAP reporter activity,RAW-Dual [1]; [5],1.1
CC(C)c1nc(N(C)S(C)(=O)=O)nc(-c2ccc(F)cc2)c1C=CC(O)CC(O)CC(=O)O (configuration not stated),NF-kB SEAP reporter activity,RAW-Dual [1]; [4],0.909
same,NF-kB SEAP reporter activity,RAW-Dual [1]; [5],1.05
CC(C)c1nc(N(C)S(C)(=O)=O)nc(-c2ccc(F)cc2)c1C=CC(O)CC(O)CC(=O)O (configuration not stated) (library stock concentration (final ~1000-fold dilution): 10 mM),NF-kB SEAP reporter activity,RAW-Dual [2]; agonist: LPS (TLR4) 0.1 ug/mL,1.43
same,NF-kB SEAP reporter activity,RAW-Dual [2]; [6],1.24
same,NF-kB SEAP reporter activity,RAW-Dual [2]; [7],1.01
same,NF-kB SEAP reporter activity,RAW-Dual [2]; [8],1.2
CC(C)c1c(C(=O)Nc2ccccc2)c(-c2ccccc2)c(-c2ccc(F)cc2)n1CCC(O)CC(O)CC(=O)O (configuration not stated) (library stock concentration (final ~1000-fold dilution): 10 mM),NF-kB SEAP reporter activity,RAW-Dual [2]; agonist: LPS (TLR4) 0.1 ug/mL,1.85 and 2.93
same,NF-kB SEAP reporter activity,RAW-Dual [2]; [6],1.49 and 1.82
same,NF-kB SEAP reporter activity,RAW-Dual [2]; [7],1.03 and 1.49
same,NF-kB SEAP reporter activity,RAW-Dual [2]; [8],1.3 and 1.42
CC(C)n1c(C=CC(O)CC(O)CC(=O)O)c(-c2ccc(F)cc2)c2ccccc21 (configuration not stated) (library stock concentration (final ~1000-fold dilution): 10 mM),NF-kB SEAP reporter activity,RAW-Dual [2]; agonist: LPS (TLR4) 0.1 ug/mL,3.64
same,NF-kB SEAP reporter activity,RAW-Dual [2]; [6],2.92
same,NF-kB SEAP reporter activity,RAW-Dual [2]; [7],2.13
same,NF-kB SEAP reporter activity,RAW-Dual [2]; [8],3.38
CC(C)n1c(C=CC(O)CC(O)CC(=O)O)c(-c2ccc(F)cc2)c2ccccc21 (configuration not stated),NF-kB SEAP reporter activity,RAW-Dual [1]; [4],2.45
same,NF-kB SEAP reporter activity,RAW-Dual [1]; [5],2.14
O=C(O)CC(O)CC(O)C=Cc1c(C2CC2)nc2ccccc2c1-c1ccc(F)cc1 (configuration not stated),NF-kB SEAP reporter activity,RAW-Dual [1]; [4],2.52
same,NF-kB SEAP reporter activity,RAW-Dual [1]; [5],2.05
O=c1[nH]c(=S)[nH]c2nc(-c3ccccc3)c(-c3ccccc3)nc12,NF-kB SEAP reporter activity,RAW-Dual [1]; [4],0.796
same,NF-kB SEAP reporter activity,RAW-Dual [1]; [5],0.977
O=c1[nH]c(=S)[nH]c2nc(-c3ccccc3)c(-c3ccccc3)nc12 (library stock concentration (final ~1000-fold dilution): 10 mM),NF-kB SEAP reporter activity,RAW-Dual [2]; agonist: LPS (TLR4) 0.1 ug/mL,0.947
same,NF-kB SEAP reporter activity,RAW-Dual [2]; [6],0.854
same,NF-kB SEAP reporter activity,RAW-Dual [2]; [7],0.938
same,NF-kB SEAP reporter activity,RAW-Dual [2]; [8],0.926
Br.CCCc1cc(-c2nc(-c3ccc(C)cc3)cs2)ccn1 (library stock concentration (final ~1000-fold dilution): 10 mM),NF-kB SEAP reporter activity,RAW-Dual [3]; agonist: LPS (TLR4) 0.1 ug/mL,1.54
same,NF-kB SEAP reporter activity,RAW-Dual [3]; [6],1.04
same,NF-kB SEAP reporter activity,RAW-Dual [3]; [7],1.07
same,NF-kB SEAP reporter activity,RAW-Dual [3]; [8],0.895
Br.CCCc1cc(-c2nc(-c3ccc(C)cc3)cs2)ccn1,NF-kB SEAP reporter activity,RAW-Dual [1]; [9],1.1
same,NF-kB SEAP reporter activity,RAW-Dual [1]; [10],1.37
Cc1cccc(CN2CCN(C(c3ccccc3)c3ccc(Cl)cc3)CC2)c1.Cl.Cl (configuration not stated),NF-kB SEAP reporter activity,"RAW-Dual [1]; library stock concentration (final ~1000-fold dilution): 2 mM, cytotoxicity flag (confluency mask): not cytotoxic, agonist: Imiquimod (TLR7) […]",0.843
same,NF-kB SEAP reporter activity,"RAW-Dual [1]; library stock concentration (final ~1000-fold dilution): 2 mM, cytotoxicity flag (confluency mask): not cytotoxic, agonist: MPLA (TLR4) […]",1.15
Cc1cccc(CN2CCN(C(c3ccccc3)c3ccc(Cl)cc3)CC2)c1.Cl.Cl (configuration not stated) (library stock concentration (final ~1000-fold dilution): 2 mM),NF-kB SEAP reporter activity,RAW-Dual [2]; agonist: LPS (TLR4) 0.1 ug/mL,1.51
same,NF-kB SEAP reporter activity,RAW-Dual [2]; [6],0.87
same,NF-kB SEAP reporter activity,RAW-Dual [2]; [7],0.931
same,NF-kB SEAP reporter activity,RAW-Dual [2]; [8],0.984
Brc1ccc(C2CN3CCSC3=N2)cc1.O=C(O)C(=O)O (configuration not stated),NF-kB SEAP reporter activity,RAW-Dual [1]; [4],0.948
same,NF-kB SEAP reporter activity,RAW-Dual [1]; [5],1.01
Brc1ccc(C2CN3CCSC3=N2)cc1.O=C(O)C(=O)O (configuration not stated) (library stock concentration (final ~1000-fold dilution): 10 mM),NF-kB SEAP reporter activity,RAW-Dual [2]; agonist: LPS (TLR4) 0.1 ug/mL,1.48
same,NF-kB SEAP reporter activity,RAW-Dual [2]; [6],0.888
same,NF-kB SEAP reporter activity,RAW-Dual [2]; [7],0.956
same,NF-kB SEAP reporter activity,RAW-Dual [2]; [8],1.01
CC(=N)NCc1cccc(CN)c1.Cl.Cl (library stock concentration (final ~1000-fold dilution): 10 mM),NF-kB SEAP reporter activity,RAW-Dual [2]; agonist: LPS (TLR4) 0.1 ug/mL,0.956
same,NF-kB SEAP reporter activity,RAW-Dual [2]; [6],1.03
same,NF-kB SEAP reporter activity,RAW-Dual [2]; [7],1.02
same,NF-kB SEAP reporter activity,RAW-Dual [2]; [8],0.859
CC(=N)NCc1cccc(CN)c1.Cl.Cl,NF-kB SEAP reporter activity,RAW-Dual [1]; [4],1.08
same,NF-kB SEAP reporter activity,RAW-Dual [1]; [5],1.03
CNC1CCC(c2ccc(Cl)c(Cl)c2)c2ccccc21.Cl (configuration not stated) (library stock concentration (final ~1000-fold dilution): 10 mM),NF-kB SEAP reporter activity,RAW-Dual [3]; agonist: LPS (TLR4) 0.1 ug/mL,0.879
same,NF-kB SEAP reporter activity,RAW-Dual [3]; [6],0.405
same,NF-kB SEAP reporter activity,RAW-Dual [3]; [7],0.42
same,NF-kB SEAP reporter activity,RAW-Dual [3]; [8],0.484
CNC1CCC(c2ccc(Cl)c(Cl)c2)c2ccccc21.Cl (configuration not stated),NF-kB SEAP reporter activity,RAW-Dual [1]; [9],1.64
same,NF-kB SEAP reporter activity,RAW-Dual [1]; [10],1.56
CC(C)(C)c1ccc(Cn2nc(-c3ccc(Cl)cc3)cc2C(=O)NO)cc1,NF-kB SEAP reporter activity,RAW-Dual [1]; [4],1.47
same,NF-kB SEAP reporter activity,RAW-Dual [1]; [5],1.5
CC(C)(C)c1ccc(Cn2nc(-c3ccc(Cl)cc3)cc2C(=O)NO)cc1 (library stock concentration (final ~1000-fold dilution): 10 mM),NF-kB SEAP reporter activity,RAW-Dual [2]; agonist: LPS (TLR4) 0.1 ug/mL,1.32
same,NF-kB SEAP reporter activity,RAW-Dual [2]; [6],1.24
same,NF-kB SEAP reporter activity,RAW-Dual [2]; [7],0.824
same,NF-kB SEAP reporter activity,RAW-Dual [2]; [8],0.964
COC1/C=C/OC2(C)Oc3c(C)c(O)c4c(O)c(c(/C=N/N5CCN(C)CC5)c(O)c4c3C2=O)NC(=O)/C(C)=C/C=C/C(C)C(O)C(C)C(O)C(C)C(OC(C)=O)C1C (configuration not stated),NF-kB SEAP reporter activity,RAW-Dual [1]; [4],0.886
same,NF-kB SEAP reporter activity,RAW-Dual [1]; [5],0.877
COC1/C=C/OC2(C)Oc3c(C)c(O)c4c(O)c(c(/C=N/N5CCN(C)CC5)c(O)c4c3C2=O)NC(=O)/C(C)=C/C=C/C(C)C(O)C(C)C(O)C(C)C(OC(C)=O)C1C (configuration not stated) (library stock concentration (final ~1000-fold dilution): 10 mM),NF-kB SEAP reporter activity,RAW-Dual [2]; agonist: LPS (TLR4) 0.1 ug/mL,0.987
same,NF-kB SEAP reporter activity,RAW-Dual [2]; [6],0.979
same,NF-kB SEAP reporter activity,RAW-Dual [2]; [7],0.906
same,NF-kB SEAP reporter activity,RAW-Dual [2]; [8],0.892
